Source: publication PMC8384837, “Expanding the binding specificity for RNA recognition by a PUF domain”

What was measured:
Experiment in all cases: yeast three-hybrid, YBZ-1, SC-Leu-His + 0.5 mM 3-AT, 4 days
Details in all cases: tags: N-Gal4 AD-HA kept; label: inside an RPR1-promoter hybrid RNA with tandem MS2 sites; ssRNA
[1] = target: PUM1 PUF domain R5-SQA (Homo sapiens, UniProt Q14671 828-1176, C1007S;R1008Q;Q1011A)
Summary of the method: (§1)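 Pumilio-1 PUF domain libraries, randomized at the three base-contacting residues of each repeat, were co-expressed with matching RNA elements from a centromeric plasmid in strain YBZ-1, which carries a LexA–MS2 coat fusion and a HIS3 reporter. Transformants grew for four days on SC-Leu (input) or on SC-Leu-His + 0.5 mM 3-AT (selection), and the repeat regions were PCR-amplified and Illumina-sequenced. The interaction score is the log change in variant frequency from input to selection. That logarithm is base 2, with a pseudocount of 1 where a variant was absent.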

[2] = target: PUM1 PUF domain R5-RRM (Homo sapiens, UniProt Q14671 828-1176, C1007R;Q1011M)
Summary of the method: as §1

[3] = target: PUM1 PUF domain R5-KKD (Homo sapiens, UniProt Q14671 828-1176, C1007K;R1008K;Q1011D)
Summary of the method: as §1

[4] = target: T1, PUM1 PUF domain R6-AWR (Homo sapiens, UniProt Q14671 828-1176, N1043A;Y1044W;Q1047R)
T1 sequence: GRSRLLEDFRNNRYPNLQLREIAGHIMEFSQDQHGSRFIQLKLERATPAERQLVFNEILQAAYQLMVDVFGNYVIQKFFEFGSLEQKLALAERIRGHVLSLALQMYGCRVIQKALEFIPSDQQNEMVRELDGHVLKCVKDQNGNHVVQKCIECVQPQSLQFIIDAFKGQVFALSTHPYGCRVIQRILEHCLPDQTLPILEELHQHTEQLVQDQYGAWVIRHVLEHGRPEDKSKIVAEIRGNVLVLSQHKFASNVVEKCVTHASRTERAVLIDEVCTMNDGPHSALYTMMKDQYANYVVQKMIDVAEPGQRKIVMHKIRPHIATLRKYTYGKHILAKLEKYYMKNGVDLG
Summary of the method: as §1

[5] = target: PUM1 PUF domain R4-ANA (Homo sapiens, UniProt Q14671 828-1176, N971A;H972N;Q975A)
Summary of the method: as §1

[6] = target: PUM1 PUF domain R4-GND (Homo sapiens, UniProt Q14671 828-1176, N971G;H972N;Q975D)
Summary of the method: as §1

[7] = target: PUM1 PUF domain R3-YYR (Homo sapiens, UniProt Q14671 828-1176, C935Y;R936Y;Q939R)
Summary of the method: as §1

[8] = target: PUM1 PUF domain R7-LMF (Homo sapiens, UniProt Q14671 828-1176, S1079L;N1080M;E1083F)
Summary of the method: as §1

[9] = target: PUM1 PUF domain R2-LPC (Homo sapiens, UniProt Q14671 828-1176, N899L;Y900P;Q903C)
Summary of the method: as §1

[10] = target: PUM1 PUF domain R2-KVA (Homo sapiens, UniProt Q14671 828-1176, N899K;Y900V;Q903A)
Summary of the method: as §1

[11] = target: PUM1 PUF domain R2-RRT (Homo sapiens, UniProt Q14671 828-1176, N899R;Y900R;Q903T)
Summary of the method: as §1

[12] = target: PUM1 PUF domain R2-MVW (Homo sapiens, UniProt Q14671 828-1176, N899M;Y900V;Q903W)
Summary of the method: as §1

[13] = target: PUM1 PUF domain R2-KLS (Homo sapiens, UniProt Q14671 828-1176, N899K;Y900L;Q903S)
Summary of the method: as §1

PUM1 PUF domain R2-KVA, sequence (Q14671 828-1176 N899K/Y900V/Q903A): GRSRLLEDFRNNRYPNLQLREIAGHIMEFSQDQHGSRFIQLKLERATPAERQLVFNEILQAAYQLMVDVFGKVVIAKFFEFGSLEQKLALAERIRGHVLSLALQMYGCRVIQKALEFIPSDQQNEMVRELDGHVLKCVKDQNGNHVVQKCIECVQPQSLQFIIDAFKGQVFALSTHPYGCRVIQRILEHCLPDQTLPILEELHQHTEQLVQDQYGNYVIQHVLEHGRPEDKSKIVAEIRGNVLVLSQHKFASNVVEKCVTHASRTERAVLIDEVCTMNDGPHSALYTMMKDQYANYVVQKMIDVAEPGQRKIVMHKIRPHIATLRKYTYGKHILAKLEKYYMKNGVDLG
PUM1 PUF domain R5-SQA, sequence (Q14671 828-1176 C1007S/R1008Q/Q1011A): as the sequence (Q14671 828-1176 N899K/Y900V/Q903A) above, with K72N, V73Y, A76Q, C180S, R181Q, Q184A counted along it
PUM1 PUF domain R3-YYR, sequence (Q14671 828-1176 C935Y/R936Y/Q939R): as the sequence (Q14671 828-1176 N899K/Y900V/Q903A) above, with K72N, V73Y, A76Q, C108Y, R109Y, Q112R counted along it
PUM1 PUF domain R7-LMF, sequence (Q14671 828-1176 S1079L/N1080M/E1083F): as the sequence (Q14671 828-1176 N899K/Y900V/Q903A) above, with K72N, V73Y, A76Q, S252L, N253M, E256F counted along it
PUM1 PUF domain R2-LPC, sequence (Q14671 828-1176 N899L/Y900P/Q903C): as the sequence (Q14671 828-1176 N899K/Y900V/Q903A) above, with K72L, V73P, A76C counted along it

Question: Which binding signal [1] does the source give for “GGCUAGAACUAGUGGAUCCCCCGGCGCCCGGCGGCUCGAGCCCGGGUAAGUGUGAAUAGUCUGCAUGCCGCCGGGCGCCAUGCCUGCAGGUCGACUCUAGAAAACAUG” here?
Answer: The binding signal was 3.09 log2 enrichment (interaction score).

Question: What about the binding signal [2] of the same sequence?
Answer: Its binding signal is 1.28 log2 enrichment (interaction score).

Question: Which results are given for “GGCUAGAACUAGUGGAUCCCCCGGCGCCCGGCGGCUCGAGCCCGGGUAAGUGUCAAUAGUCUGCAUGCCGCCGGGCGCCAUGCCUGCAGGUCGACUCUAGAAAACAUG”?
Answer: binding signal [2]: 4.35 log2 enrichment (interaction score); binding signal [3]: 3.56 log2 enrichment (interaction score)

Question: How did the binding signal [4] turn out when “GGCUAGAACUAGUGGAUCCCCCGGCGCCCGGCGGCUCGAGCCCGGGUAAGUGCAAAUAGUCUGCAUGCCGCCGGGCGCCAUGCCUGCAGGUCGACUCUAGAAAACAUG” was run?
Answer: The binding signal was 2.34 log2 enrichment (interaction score).

Question: Which binding signal [5] does the source give for “GGCUAGAACUAGUGGAUCCCCCGGCGCCCGGCGGCUCGAGCCCGGGUAAGUGUAUAUAGUCUGCAUGCCGCCGGGCGCCAUGCCUGCAGGUCGACUCUAGAAAACAUG” here?
Answer: The binding signal was 3.28 log2 enrichment (interaction score).

Question: What about the binding signal [6] of the same sequence?
Answer: The binding signal was 3.04 log2 enrichment (interaction score).

Question: For “GGCUAGAACUAGUGGAUCCCCCGGCGCCCGGCGGCUCGAGCCCGGGUAAGUGUACAUAGUCUGCAUGCCGCCGGGCGCCAUGCCUGCAGGUCGACUCUAGAAAACAUG”, which binding signal [5] is on record?
Answer: The binding signal was 2.08 log2 enrichment (interaction score).

Question: With “GGCUAGAACUAGUGGAUCCCCCGGCGCCCGGCGGCUCGAGCCCGGGUAAGUGUAACUAGUCUGCAUGCCGCCGGGCGCCAUGCCUGCAGGUCGACUCUAGAAAACAUG” as the sequence, how does the binding signal [7] read?
Answer: The binding signal was 2.31 log2 enrichment (interaction score).

Question: Which binding signal [8] does the source give for “GGCUAGAACUAGUGGAUCCCCCGGCGCCCGGCGGCUCGAGCCCGGGUAAGUUUAAAUAGUCUGCAUGCCGCCGGGCGCCAUGCCUGCAGGUCGACUCUAGAAAACAUG” here?
Answer: Its binding signal is 3.84 log2 enrichment (interaction score).

Question: What does the source list for “GGCUAGAACUAGUGGAUCCCCCGGCGCCCGGCGGCUCGAGCCCGGGUAAGUGUAAAGAGUCUGCAUGCCGCCGGGCGCCAUGCCUGCAGGUCGACUCUAGAAAACAUG”?
Answer: binding signal [9]: 3.13 log2 enrichment (interaction score); binding signal [10]: 3.4 log2 enrichment (interaction score); binding signal [11]: 2.91 log2 enrichment (interaction score); binding signal [12]: 3.45 log2 enrichment (interaction score); binding signal [13]: 2.37 log2 enrichment (interaction score)
